Experimental data as given in PubChem BioAssay (NCI).
This is part of a sample that, as a whole, favours compounds with a hit. Of some 79,000 tested, about 15% had one in any assay. The source made the active and inactive calls. Rule as the data show it: active = growth inhibition above about 70%; inactive = the rest.

What was measured:
[1] = NCI Yeast Anticancer Drug Screen. Data for the rad52 strain (AID 147);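 also: 0% = growth of vehicle-treated control cultures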; settings: S. cerevisiae rad52 mutant growth inhibition, hits give high values
In short: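 Measured: yeast growth inhibition. System: strain with a defined DNA damage repair alteration. Reference: vehicle-treated control cultures.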

[2] = NCI Yeast Anticancer Drug Screen. Data for the wt1 strain (AID 149);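 also: 0% = growth of vehicle-treated wt1 cultures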; settings: S. cerevisiae wt1 strain (SPY 50644) growth inhibition, hits give high values
In short: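 Using yeast strain wt1, compound-induced growth inhibition was determined against vehicle-treated cultures.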

[3] = NCI Yeast Anticancer Drug Screen. Data for the rad50EPP+ strain (AID 151);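 also: 0% = growth of vehicle-treated control cultures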; settings: S. cerevisiae rad50 mutant strain, hits give high values
In short: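 One strain with a rad50 alteration (rad50EPP+) was compound-treated, its growth then compared to that of vehicle controls.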

[4] = NCI Yeast Anticancer Drug Screen. Data for the mgt1 strain (AID 153); settings: S. cerevisiae mgt1 mutant growth inhibition, hits give high values
In short: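 After exposure of the mgt1 yeast mutant to compound, growth was measured and reported as inhibition compared with vehicle controls.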

[5] = NCI Yeast Anticancer Drug Screen. Data for the rad50 strain (AID 155);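 also: 0% = growth of vehicle-only cultures of the same strain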; settings: S. cerevisiae rad50 strain growth inhibition, hits give high values
In short: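 Relative growth inhibition (compound vs vehicle) was measured in yeast with a defined repair-gene alteration.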

[6] = NCI Yeast Anticancer Drug Screen. Data for the mec2-1 strain (AID 157); settings: S. cerevisiae mec2-1 strain, hits give high values
In short: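 Test agents were screened against the mec2-1 yeast strain, with defined DNA repair or cell cycle alteration. Growth was scored as inhibition against vehicle-only controls.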

[7] = NCI Yeast Anticancer Drug Screen. Data for the sgs1 mgt1 strain (AID 161);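 also: 0% = growth of cultures given vehicle only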; settings: S. cerevisiae sgs1 mgt1 strain, hits give high values
In short: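 Read-out: growth inhibition vs vehicle controls. Cells: mutant yeast strain deficient in DNA damage repair.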

[8] = NCI Yeast Anticancer Drug Screen. Data for the cln2 rad14 strain (AID 165);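 also: 0% = growth equal to vehicle treated cultures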; settings: S. cerevisiae cln2 rad14 strain, hits give high values
In short: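 Growth of compound-exposed yeast (cln2 rad14 genotype) measured and expressed as inhibition relative to vehicle.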

[9] = NCI Yeast Anticancer Drug Screen. Data for the bub3 strain (AID 167); settings: S. cerevisiae bub3 mutant strain, hits give high values
In short: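 Screening used yeast with an engineered genetic alteration affecting cell cycle control. Compound-exposed cultures were compared with vehicle cultures, and reduced growth was taken as inhibition.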

[10] = NCI Yeast Anticancer Drug Screen. Data for the wt2 strain (AID 169);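 also: 0% = growth of vehicle-treated yeast cultures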; settings: S. cerevisiae wt2 strain growth inhibition, hits give high values
In short: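 Genetically defined yeast strains from a DNA-repair/cell-cycle panel were used. Compound-exposed yeast growth was measured, and the inhibition was calculated relative to vehicle treatment.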

[11] = NCI Yeast Anticancer Drug Screen. Data for the sgs1 strain (AID 173);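 also: 0% = growth of vehicle-only control cultures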; settings: S. cerevisiae sgs1 mutant, hits give high values
In short: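 Relative growth inhibition, referenced to vehicle, was determined in a yeast strain with a defined alteration affecting DNA damage repair or cell cycle control after compound exposure.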

[12] = NCI Yeast Anticancer Drug Screen. Data for the mlh1 rad18 strain (AID 175); settings: S. cerevisiae mlh1 rad18 strain growth inhibition, hits give high values
In short: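 In this whole-cell yeast screen, a strain with altered DNA damage repair is challenged with compound, and its growth is measured against matched vehicle-treated controls.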

[13] = NCI Yeast Anticancer Drug Screen. Data for the rad18 strain (AID 177); settings: S. cerevisiae rad18 mutant growth inhibition, hits give high values
In short: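 Screen uses a yeast strain with a defined lesion in DNA damage repair; compound effect is read as loss of growth compared to untreated vehicle cultures.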

[14] = NCI Yeast Anticancer Drug Screen. Data for the CLN2oe strain (AID 163);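 also: 0% = growth of vehicle-only control cultures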; settings: S. cerevisiae CLN2oe strain, hits give high values
In short: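 Here, growth inhibition in a cell-cycle-altered yeast strain after compound exposure was quantified against vehicle control growth.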

[15] = at 5.0 µM (retest, dose inferred, filed as 0.5)
[16] = at 50.0 µM (retest, dose inferred, filed as 5.0)

Measured: growth inhibition

O=C(c1ccc(Cl)cc1)C1OC12C(=O)Nc1ccccc12 (stereo not drawn)
active: [1]; at 3.7 µM 99% | [1]; at 11.0 µM 99% | [1]; at 33.0 µM 99% | [1]; at 100.0 µM 99% | [2]; at 11.0 µM 98% | [2]; at 33.0 µM 98% | [2]; at 100.0 µM 99% | [3]; at 3.7 µM 99% | [3]; at 11.0 µM 99% | [3]; at 33.0 µM 99% | [3]; at 100.0 µM 99% | [4]; at 3.7 µM 100% | [4]; at 11.0 µM 100% | [4]; at 33.0 µM 100% | [4]; at 100.0 µM 99% | [5]; at 3.7 µM 99% | [5]; [15] 100% | [5]; at 11.0 µM 99% | [5]; at 33.0 µM 99% | [5]; [16] 99% | [5]; at 50.0 µM 99.5% | [5]; at 100.0 µM 99% | [6]; at 3.7 µM 99% | [6]; [15] 100% | [6]; at 11.0 µM 99% | [6]; at 33.0 µM 99% | [6]; [16] 100% | [6]; at 50.0 µM 99.7% | [6]; at 100.0 µM 99% | [7]; [15] 100% | [7]; [16] 100% | [7]; at 50.0 µM 99.5% | [8]; [15] 100% | [8]; [16] 100% | [8]; at 50.0 µM 99.7% | [9]; at 3.7 µM 99% | [9]; [15] 100% | [9]; at 11.0 µM 99% | [9]; at 33.0 µM 99% | [9]; [16] 100% | [9]; at 50.0 µM 99.7% | [9]; at 100.0 µM 99% | [10]; at 3.7 µM 99% | [10]; at 11.0 µM 99% | [10]; at 33.0 µM 99% | [10]; at 100.0 µM 99% | [11]; at 3.7 µM 99% | [11]; at 11.0 µM 99% | [11]; at 33.0 µM 99% | [11]; at 100.0 µM 99% | [12]; [15] 100% | [12]; [16] 100% | [12]; at 50.0 µM 99.5% | [13]; at 3.7 µM 99% | [13]; at 11.0 µM 99% | [13]; at 33.0 µM 98% | [13]; at 100.0 µM 99%
inactive: [1]; at 1.2 µM 20% | [2]; at 1.2 µM 1% | [2]; at 3.7 µM 25% | [3]; at 1.2 µM 17% | [4]; at 1.2 µM 31% | [5]; at 1.2 µM 13% | [6]; at 1.2 µM 38% | [9]; at 1.2 µM 43% | [10]; at 1.2 µM 9% | [11]; at 1.2 µM 8% | [13]; at 1.2 µM 6%

N#CN=Nc1cc(Cl)c(N=NC#N)cc1Cl
active: [3]; at 100.0 µM 79% | [4]; at 100.0 µM 70% | [5]; at 50.0 µM 83.8% | [6]; [16] 87% | [6]; at 100.0 µM 78% | [9]; [16] 96% | [9]; at 100.0 µM 88%
inactive: [1]; at 1.2 µM -27% | [1]; at 3.7 µM -19% | [1]; at 11.0 µM -18% | [1]; at 33.0 µM 2% | [1]; at 100.0 µM 68% | [2]; at 1.2 µM -6% | [2]; at 3.7 µM -5% | [2]; at 11.0 µM -6% | [2]; at 33.0 µM -3% | [2]; at 100.0 µM 47% | [3]; at 1.2 µM -4% | [3]; at 3.7 µM -3% | [3]; at 11.0 µM 6% | [3]; at 33.0 µM 31% | [4]; at 1.2 µM -10% | [4]; at 3.7 µM -6% | [4]; at 11.0 µM -6% | [4]; at 33.0 µM 28% | [5]; at 1.2 µM -15% | [5]; at 3.7 µM -8% | [5]; [15] -22% | [5]; at 11.0 µM -7% | [5]; at 33.0 µM 3% | [5]; [16] 64% | [5]; at 100.0 µM 55% | [6]; at 1.2 µM -14% | [6]; at 3.7 µM -17% | [6]; [15] 12% | [6]; at 11.0 µM -18% | [6]; at 33.0 µM -3% | [6]; at 50.0 µM 46% | [7]; [15] -5% | [7]; [16] -4% | [7]; at 50.0 µM 60.2% | [14]; at 1.2 µM -25% | [14]; at 3.7 µM -6% | [14]; at 11.0 µM -6% | [14]; at 33.0 µM -8% | [14]; at 100.0 µM 67% | [8]; [15] 33% | [8]; [16] 55% | [8]; at 50.0 µM 20.6% | [9]; at 1.2 µM -19% | [9]; at 3.7 µM 2% | [9]; [15] -1% | [9]; at 11.0 µM -7% | [9]; at 33.0 µM 25% | [9]; at 50.0 µM 43.8% | [10]; at 1.2 µM 2% | [10]; at 3.7 µM 1% | [10]; at 11.0 µM 0% | [10]; at 33.0 µM 3% | [10]; at 100.0 µM 30%
